Records with an inconclusive call do not appear. Entries that show only a call come without a potency. Active and inactive are the calls of the source. The call rests on the fitted dose curve; in most records, active means well fitted inhibition curve with a large enough effect; inconclusive means small, poorly fitted or top-dose-only effect; inactive means flat fitted curve, though single readings scatter.
The compounds below were run against Calcium and integrin-binding protein 1 (Homo sapiens) (UniProt Q99828) (assay: Primary qHTS for Identification of Calcium Integrin Binding Protein 1 (CIB1) Competitor (AID 1508620)). Details: CIB1-GST / FITC-alphaIIb peptide fluorescence polarization; series mostly up to 114 µM.
Calcium and integrin-binding protein 1 (Homo sapiens), sequence (Q99828 whole entry, looked up): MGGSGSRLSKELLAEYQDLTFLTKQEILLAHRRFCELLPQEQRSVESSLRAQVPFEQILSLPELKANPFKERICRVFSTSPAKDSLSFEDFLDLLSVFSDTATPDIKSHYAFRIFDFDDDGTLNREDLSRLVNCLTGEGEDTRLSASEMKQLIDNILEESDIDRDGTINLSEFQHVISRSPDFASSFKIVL
In short: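 CIB1-GST (1 uM final) and compound incubated 15 min at room temperature before adding FITC-alphaIIb peptide tracer (100 nM final). Competition for binding read by fluorescence polarization (ex 480, em 540) after another 15 min at room temperature.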
Oc1ccc(CNc2cc(Br)ccn2)c2cccnc12 was tested, and the Potency was “inactive”. With CC(=O)Nc1cccc(OC2=NS(=O)(=O)c3ccccc32)c1 the Potency was “inactive”. With NC(=O)c1ccc(-c2noc(-c3ccccc3F)n2)cc1 the Potency was “inactive”. For COc1cc(NC(=O)C(OC(=O)CNC(=O)c2ccccc2)c2ccccc2)cc(C(F)(F)F)c1 (stereo not given), the Potency was “inactive”. In the case of CC(=O)Nn1c(C)nc2sc3c(c2c1=O)CCNC3, the Potency is reported as “inactive”. For Cc1ccccc1-c1ccc(NC(=O)c2cccs2)cn1, the Potency was “inactive”. For Cc1ccc(S(=O)(=O)N(C)c2cccc3cccnc23)cc1, the Potency was “inactive”. In the case of O=C(N1CCc2ccc(S(=O)(=O)N3CCN(S(=O)(=O)c4ccc5c(c4)OCCO5)CC3)cc2C1)C(F)(F)F, the Potency is reported as “inactive”. For Cc1c(Cl)cccc1NS(=O)(=O)c1cc2c(cc1Cl)CCC(=O)N2, the Potency was “inactive”. In the case of COc1ccccc1-c1csc(N2CCC(C(N)=O)CC2)n1, the Potency is reported as “inactive”. For O=C1c2ccccc2C(=O)N1c1cc(=O)c2ccccc2[nH]1, the Potency was “inactive”. CC(=O)C1CCN(c2ncc(-c3cccc(N(C)C)c3)s2)CC1 was tested, and the Potency was “inactive”. With Fc1cc(F)cc(Nc2nc(Cl)nc(NC3CCCC3)n2)c1 the Potency was “inactive”. COc1ccc(NC(=O)c2cnn3c(C)cc(C)nc23)cc1 was tested, and the Potency was “inactive”. With CCOC(=O)C1CCN(C(=O)C2(NC(=O)Nc3ccc(F)cc3F)CCCCC2)CC1 the Potency was “inactive”. For Cc1cccc(Nc2nn3c(=O)c4ccccc4nc3s2)c1, the Potency was “inactive”. With Cc1ccc(-c2ccc(=O)n(CC(=O)NCCCc3ccccc3)n2)cc1 the Potency was “inactive”. With N#Cc1ccc(-c2ccc(NC(=O)c3cccs3)cn2)cc1 the Potency was “inactive”. In the case of Cc1nnc(-c2cnn(C)c2N)n1CCc1cccs1, the Potency is reported as “inactive”. N#Cc1nc(Nc2cccc3ccccc23)nc(NC2CCCC2)n1 was tested, and the Potency was “inactive”. In the case of Cn1c2cc(Br)sc2c2cnn(Cc3ccccc3F)c(=O)c21, the Potency is reported as “inactive”. With Cc1cccc(-n2cnc3cc(C(=O)N4CCC(N5CCOCC5)CC4)ccc32)c1 the Potency was “inactive”. For O=S(=O)(c1ccc2ccccc2c1)N1CCN(S(=O)(=O)c2c(F)cccc2F)CC1, the Potency was “inactive”. In the case of Cc1cc2c(s1)c1cnn(Cc3ccc(F)c(Cl)c3)c(=O)c1n2C, the Potency is reported as “inactive”. In the case of O=C(Cc1ccc(Cl)c(Cl)c1)Nc1ccc(S(=O)(=O)Nc2ccccc2)cc1, the Potency is reported as “inactive”. With O=C(Nc1ccc2ccccc2c1)Nc1nnc(-c2ccc(O)cc2)s1 the Potency was “inactive”. In the case of O=C1CCCC2=C1C(c1[nH]ncc1Cl)NC(=NCc1ccncc1)N2 (stereo not given), the Potency is reported as “inactive”. Cc1cc2c(s1)c1cnn(Cc3ccc(SC(F)(F)F)cc3)c(=O)c1n2C was tested, and the Potency was “inactive”. For Cc1ccc(NS(=O)(=O)c2cc3c(cc2NCC(C)(C)O)NC(=O)CC3)cc1C, the Potency was “inactive”. With Cc1cnc(-c2ccccc2CO)nc1NCC1CCN(c2cccnc2)CC1 the Potency was “inactive”. For COc1cc(O)c(C(CC(=O)N2CCCC(c3ccccc3)C2)c2ccc3c(c2)OCO3)c(OC)c1 (stereo not given), the Potency was “inactive”. CC(=O)Nc1sc2c(c1-c1nc3ccccc3s1)CCN(C1COC1)C2 was tested, and the Potency was 14.1 µM (active). With COc1ccc(C2Nc3ccccc3C(=O)N2Cc2ccco2)cc1COc1cccc(NC(C)=O)c1 (stereo not given) the Potency was “inactive”. For O=C(O)c1ccc2c(c1)C(=O)N([C@H](Cc1ccccc1)C(=O)O)C2=O, the Potency was “inactive”. For Cc1ccc(NS(=O)(=O)c2ccc3c(c2)CCC(=O)N3)cc1, the Potency was “inactive”. In the case of NC(=O)C1CCN(c2nc(-c3cccc(F)c3)cs2)CC1, the Potency is reported as “inactive”. CC(=O)NC(C)c1cc(Cl)c2ccccc2c1O (stereo not given) was tested, and the Potency was “inactive”. For NC(=O)C1CCN(c2nc(-c3cc4ccccc4o3)cs2)CC1, the Potency was “inactive”. With COc1cccc(S(=O)(=O)NC2CCN(C#N)C2)c1 (stereo not given) the Potency was “inactive”. For CC(C)c1ccccc1-c1nc2c(c(NCc3ccc(-c4cccnc4)cc3)n1)CCNC2, the Potency was “inactive”.

— PubChem BioAssay (NCATS)
Potency means the concentration at half of the fitted maximal effect.
